This passage reports Potency, cell number change and lipid storage change, negative = inhibition results from PubChem BioAssay AID2685 (National Center for Advancing Translational Sciences (NCATS), 2010).

Values joined by “and” are separate entries in the source; they are usually repeats but may differ in a detail not shown here. Equal entries are not always repeated. Among all 320,000 compounds or so, about 2,100 (0.66%) were called active. About 53% were inconclusive and are not listed. Calls come from the whole dose curve; as a rule, active = well fitted inhibition curve with a large enough effect in the signal ratio, with a control signal flat (not every such curve was filed as active); inconclusive = small, poorly fitted or top-dose-only effect, or effect the other way, or a change in a side signal; inactive = flat fitted curve, though single readings scatter; the % refers to the signal ratio. Only a selection was taken, and actives are over-represented in it overall.
Potency is the fitted concentration of half-maximal effect.

A short description of this assay: qHTS Assay for Lipid Storage Modulators in Drosophila S3 Cells.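 For cell number change: cells counted by Cell Tracker Red CMTPX staining in the red channel.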 For lipid storage change, negative = inhibition: % is set by controls: 0 for no effect and ±100 for the full control effect. Conditions: BODIPY lipid droplet fluorescence, 18-24 h, cells fed with added oleic acid; cell number change: measured here: cell count max response; series mostly up to 46.1 µM. The text has this: NIH Molecular Libraries Probe Production Centers Network [MLPCN] NIH Chemical Genomics Center [NCGC] MLPCN Grant: 1 R03 MH085686-01 Assay Submitter (PI): Beller, Mathias; Max-Planck-Institut fur Biophysikalische Chemie NCGC Assay Overview: Storing lipids as a reservoir for energy or the anabolism of elementary metabolites is a common feature of probably all cells and is conserved from bacteria to humans. The universal cellular lipid storage organelle is the so-called lipid storage droplet (LD). Although ubiquitous, LDs share a simple structure composed of a hydrophobic core that harbors the storage lipids, which is shielded by a droplet-specific phospholipid monolayer to which proteins are attached. The current model of LD biogenesis involves an incorporation of the lipid core into the membrane leaflets of the endoplasmic reticulum (ER) followed by a subsequent budding-like maturation of a LD, which ultimately pinches off. Once released, LD volume can increase by localized lipogenesis or fusion of existing droplet. Storage lipids are re-mobilized enzymatically by lipase activity. Lipase regulation in the adipocyte is heavily studied and involves multiple components including catecholamine signaling, the LD-associated proteins Perilipin and comparative gene identification (CGI-58) and at least two lipases named hormone sensitive lipase (HSL) and adipocyte triglyceride lipase (ATGL). LD regulation outside of the adipocyte is poorly understood and only few components are known. However, there is an urgent need to learn more about ectopic fat depots as mislocalized storage of lipids, for example in the liver or muscle, is an eminent health problem associated with insulin resistance or the metabolic syndrome. We developed a laser-scanning cytometer assay to enable 1,536-well screening and combined the results of the small molecules screen with an RNAi database based on lipid storage.
Triacsin C (Sigma-Aldrich T-4540), an inhibitor of long-chain fatty acyl CoA synthetase that blocks synthesis of triglycerides, was used as a positive control for lipid under-storage. A total of 23 nL of compound solution of different concentrations were transferred to the assay plates using a Kalypsys pin tool equipped with a 1,536-pin array containing 10-nL slotted pins (FP1S10, 0.457-mm diameter, 50.8 mm long; V&P Scientific). One microliter of oleic acid (400 uM) was added, and the plate was lidded with stainless steel rubber gasket lined lids containing pinholes. […] Fluorescence was detected by excitation of the fluorophores with a 488-nm laser on an Acumen Explorer (TTP Lab Tech). The total intensity in channel 2 (500-530 nm) reflected lipid droplet accumulation. Cells were detected using channel 3 (575-640 nm) with 5-um width and 100-um depth filters. The ratio of the number of objects in PMT channel 2 over the number of objects in PMT channel 3 was also calculated. Percent activity was computed relative to an internal control (100% inhibited lipid droplet deposition due to the presence of 20 uM Triacsin C), which was added to 32 wells/plate.
As to `Cn1c(Cn2c(=O)sc3ccccc32)nnc1SCC(=O)N1CCOCC1`, the Potency entry was “inactive” and the cell number change was 7.25%.
Take `CC(=O)Nc1cccc(-c2nc3ccccc3o2)c1`: the Potency result is “inactive”.
On to `O=C(Cn1c(NCCCO)nc2ccccc21)c1ccc(F)cc1`, for which the Potency entry is “inactive” and the cell number change is 11.9%.
As to `COCCCNC(NC(=O)c1ccc(Cl)cc1)C(Cl)(Cl)Cl` (stereo unspecified), the Potency entry was “inactive” and the cell number change is 18.7%.
Consider `O=C1NC(=S)N/C1=C\c1ccccc1OCc1ccc(C(=O)O)cc1`, for which the Potency result was “inactive” and the cell number change is -1.56%.
For the compound `CCOC(=O)c1sc(N(Cc2ccccc2)C(=O)COC(=O)c2cnccn2)nc1C`, the Potency result was “inactive”.
For `CN(C)C(CNC(=O)CN1C(=O)NC2(CCc3ccccc32)C1=O)c1ccco1` (stereo unspecified), the Potency result is “inactive” and the cell number change is 6.97%.
Take `COc1ccc(C(=O)OCCc2sc[n+](CC(=O)c3ccccc3)c2C)cc1`: the Potency entry is “inactive” and the cell number change is 15.7%.
With `O=C(N[C@@H](Cc1ccccc1)C(=O)OCc1ccccc1)c1nc[nH]c1C(=O)N[C@@H](Cc1ccccc1)C(=O)OCc1ccccc1`, the Potency is 3.26 µM (active).
For `CC(C)Oc1cccc(C(=O)C2CCCN(C(=O)c3ccsc3)C2)c1` (stereo unspecified), the Potency was 18.4 µM (active) and the cell number change is -18.6%.
For the compound `O=C(O)C1CCCCC1C(=O)NCCCc1ccccc1` (stereo unspecified), the Potency entry is “inactive” and the cell number change was -1.96%.
As to `CCOC(=O)c1c2c3c(cccc3n(C)c1=O)C(=O)c1ccccc1-2`, the Potency was 13 µM (active) and the cell number change was found to be -24.8%.
The matching figures for `O=C(c1ccc(F)cc1)C1CCN(Cc2ccc(F)cc2)CC1`: “inactive” and 16.1%.
For `CCC(C(=O)NC1CCCCC1)n1c(SCc2cccc(C)c2)nc2ccncc21` (stereo unspecified), the Potency entry was “inactive” and the cell number change was -1.51%.
As for `CCCCCn1c(CN2CCN(Cc3ccccc3)CC2)nc2c1c(=O)[nH]c(=O)n2C`, the Potency result was “inactive” and the cell number change was -7.44%.
Turning to `O=C(NCc1ccccc1)/C(=C/c1ccc([N+](=O)[O-])cc1)NC(=O)c1ccco1`, the Potency entry is “inactive” and the cell number change was -3.81%.
On to `CCCCn1c(CN2CCN(c3cccc(Cl)c3)CC2)nc2c1c(=O)n(C)c(=O)n2C`, for which the Potency result is “inactive”.
Still for that read-out and setting: the value for `CC(C(=O)O)c1cccc(C(=O)c2ccccc2)c1` (stereo unspecified) was 23% and -14%.
As to `CC(C)Oc1cccc(C(=O)C2CCCN(C(=O)c3csnn3)C2)c1` (stereo unspecified), the Potency result was “inactive” and the cell number change is 3.1%.
As for `Cc1ccc(CSCC(=O)N(C)CC(=O)Nc2ccc(Cl)c(Cl)c2)cc1`, the Potency entry is “inactive” and the cell number change worked out at 1.04%.
For the compound `Cc1c(C(=O)NCC2CCCO2)oc2ccc(S(=O)(=O)N3CC(C)CC(C)C3)cc12` (stereo unspecified), the lipid storage change, negative = inhibition was 16.1% [at 9.22 µM] (inactive).
In the case of `Nc1cc(N)nc(SCC(=O)N2CCCCC2)n1`, the Potency result was “inactive” and the cell number change was 2.45%.
For the compound `CCOC(=O)C1C(=O)Nc2nc(C)nn2C1c1ccccc1` (stereo unspecified), the Potency result is “inactive”.
As for `Cc1nnc(SCC(=O)Nc2ccc(N3CCOCC3)cc2)n1-c1ccccc1`, the Potency entry is “inactive” and the cell number change was -17.5%.
On to `COCCCNc1nc(-c2ccc(Cl)cc2)nc2ccccc12`, for which the Potency entry was “inactive”.
Turning to `CCCc1nnc(NC(=O)CCS(=O)(=O)c2ccccc2)s1`, the Potency is 1.46 µM (active) and the cell number change was 3.42%.
For `O=C1NC2(CCCCCCC2)C(=O)N1Cc1ccc(F)cc1`, the Potency result was “inactive” and the cell number change stood at 7.12%.
